Results taken from PubChem BioAssay (Tox21).
“And” between values parts separate entries of the source, which are not always exact repeats. Identical values can stand only once. Records with an inconclusive call do not appear. Where a call stands in place of a potency, no number is given. Some structures have more than one record in an assay (separate samples or runs), and their calls can disagree. The source made the active and inactive calls. Calls follow the shape of the dose curve; as a rule, active = well fitted curve in the direction sought with a large enough effect in the repeat runs; inconclusive = weak or mixed curves; inactive = no such curve, though single readings can be large; an effect the other way counts as inactive or inconclusive.

Columns and labels:
[1] = Caspase-3/7 induction in HepG2 cells by small molecules, qHTS assay (AID 1346978); also: nearly all actives have a fitted effect of over 15% in size
Summary of the method: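 Wild-type HepG2 cells (2,000/well) were settled 5 h at 37 C, 5% CO2, then exposed to compounds in DMSO for 17 h. Caspase-3/7 activity was read by luminescence 30 min after adding Caspase-Glo 3/7 reagent at room temperature.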

[2] = Caspase-3/7 induction in CHO-K1 cells by small molecules, qHTS cell viability counter screen (AID 1346979); also: nearly all actives have a fitted effect of over 35% in size; also: potency is read from the fitted curve at half-maximal effect
Summary of the method: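 CellTiter-Fluor viability check, qHTS format: wild-type CHO-K1, 16hr compound treatment, 1hr reagent incubation, fluorescence read.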

[3] = Caspase-3/7 induction in CHO-K1 cells by small molecules, qHTS assay (AID 1346980); also: nearly all actives have a fitted effect of over 15% in size
Summary of the method: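 Wild-type cells were seeded at 1,500 per well and settled 5 hr at 37 C, 5% CO2, then exposed to DMSO-dissolved compounds for 17 hr. Caspase-Glo 3/7 reagent was added, and luminescence was read after 30min at room temperature.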

[4] = Caspase-3/7 induction in HepG2 cells by small molecules, qHTS cell viability counter screen (AID 1346981); also: series mostly up to about 92 µM; nearly all actives have a fitted effect of over 30% in size
Summary of the method: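 Multiplexed with the caspase-3/7 assay: HepG2 cells, 16 hr compound treatment, CellTiter-Fluor viability detection by fluorescence.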

[5] = molecular target: Nuclear receptor subfamily 1 group I member 2 (Homo sapiens) (UniProt O75469); experiment: Human pregnane X receptor (PXR) small molecule agonists, qHTS assay (AID 1346982); also: nearly all actives have a fitted effect of over 35% in size; also: potency is read from the fitted curve at half-maximal effect
Summary of the method: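 We seeded PXR-Luc HepG2 cells in assay medium containing 5% charcoal-stripped FBS, added compounds 5 hr later, incubated 24 hr, and read luminescence with ONE-Glo reagent.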

[6] = molecular target: Cytochrome P450 2D6 (Homo sapiens) (UniProt P10635); experiment: Cytochrome P450 Family 2 Subfamily D Member 6 (CYP2D6) small molecule antagonists: luciferase reporter qHTS assay (AID 1671196); also: nearly all actives have a fitted effect of over 50% in size; also: potency is read from the fitted curve at half-maximal effect
Summary of the method: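 Luminescence (RLU), read 20 min after detection reagent, indicated CYP2D6 conversion of proluciferin to luciferin during a 1 h NADPH-dependent reaction at room temperature.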

[7] = molecular target: Cytochrome P450 2C19 (Homo sapiens) (UniProt P33261); experiment: Cytochrome P450 Family 2 Subfamily C Member 19 (CYP2C19) small molecule antagonists: luciferase reporter qHTS assay (AID 1671197); also: nearly all actives have a fitted effect of over 65% in size; also: potency is read from the fitted curve at half-maximal effect
Summary of the method: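 First, compounds are pinned into enzyme-substrate mix and held 10 min at room temperature. Second, NADPH regeneration solution is added and plates incubate 1 h at 37C. Third, detection reagent is added and luminescence read after 20 min.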

[8] = molecular target: Cytochrome P450 2C9 (Homo sapiens) (UniProt P11712); experiment: Cytochrome P450 Family 2 Subfamily C Member 9 (CYP2C9) small molecule antagonists: luciferase reporter qHTS assay (AID 1671198); also: nearly all actives have a fitted effect of over 50% in size; also: potency is read from the fitted curve at half-maximal effect
Summary of the method: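 CYP2C9 activity was measured with a P450-Glo proluciferin substrate. Enzyme–substrate mix was held with compound for 10 min at room temperature, then NADPH regeneration solution was added for 1 h at 37C. Luciferin product was read as luminescence.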

[9] = molecular target: Voltage-gated inwardly rectifying potassium channel KCNH2 (Homo sapiens) (UniProt Q12809); experiment: Human Ether-a-go-go-Related Gene (hERG) channel small molecule antagonists: fluorescence cell-based qHTS assay (AID 1671200); also: nearly all actives have a fitted effect of over 50% in size; also: potency is read from the fitted curve at half-maximal effect
Summary of the method: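 Kinetic two-minute fluorescence traces, sampled at 1 s, were collected following thallium stimulus of U2OS cells (1000 per well) that had been cultured overnight at 37 C and loaded with FluxOR II.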

[10] = molecular target: Cytochrome P450 3A4 (Homo sapiens) (UniProt P08684); experiment: Cytochrome P450 Family 3 Subfamily A Member 4 (CYP3A4) small molecule antagonists: luciferase reporter qHTS assay (AID 1671201); also: nearly all actives have a fitted effect of over 50% in size; also: potency is read from the fitted curve at half-maximal effect
Summary of the method: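 Proluciferin-to-luciferin conversion by CYP3A4, NADPH-regenerated, 1 h RT; luminescence read as RLU. Ketoconazole as control.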

[11] = molecular target: Nuclear receptor subfamily 1 group I member 2 (Rattus norvegicus) (UniProt Q9R1A7); experiment: Rat pregnane X receptor (rPXR) activation by small molecules, qHTS assay (AID 1346983); details: rPXR luciferase reporter cells, One-Glo luminescence, 24 h; stronger effect = higher value; also: nearly all actives have a fitted effect of over 20% in size
Summary of the method: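 Cell-based rPXR luciferase reporter assay, 2,000 cells per well, rested 5hr at 37 C before compound addition in DMSO, then 24 hr at 37 C. One-Glo reagent was added and luminescence read after 30 min at room temperature.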

[12] = molecular target: Nuclear receptor subfamily 1 group I member 2 (Homo sapiens) (UniProt O75469); experiment: CYP3A4 induction through human pregnane X receptor (PXR) by small molecules, qHTS assay (AID 1346984); also: nearly all actives have a fitted effect of over 40% in size; also: potency is read from the fitted curve at half-maximal effect
Summary of the method: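 qHTS, concentration-response format: HepG2 DPX-2 line, PXR/CYP3A4-luc. Exposure 24 h, 37C. Substrate Luciferin-IPA 3uM final, 3 h. Detection One-Glo, 30 min RT.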

[13] = molecular target: Nuclear receptor subfamily 1 group I member 2 (Homo sapiens) (UniProt O75469); experiment: Human pregnane X receptor (PXR) activation by small molecules, qHTS assay (AID 1346985); also: nearly all actives have a fitted effect of over 40% in size; also: potency is read from the fitted curve at half-maximal effect
Summary of the method: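 DPX-2 cells (HepG2 co-transfected with a PXR response element and a CYP3A4-promoter luciferase construct) were seeded at 2,000 per well, rested 5 hr at 37C, then exposed to DMSO-dissolved compounds for 24 hr. Activation was read as luciferase luminescence.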

[14] = molecular target: Cytochrome P450 1A2 (Homo sapiens) (UniProt P05177); experiment: Cytochrome P450 Family 1 Subfamily A Member 2 (CYP1A2) small molecule antagonists: luciferase reporter qHTS assay (AID 1671199); also: nearly all actives have a fitted effect of over 50% in size; also: potency is read from the fitted curve at half-maximal effect
Summary of the method: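 CYP1A2 turnover of a luminogenic substrate was quantified after 1 h with NADPH regeneration at room temperature. Furafylline served as positive control.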

Chain of Nuclear receptor subfamily 1 group I member 2 (Rattus norvegicus) (Q9R1A7 whole entry, looked up): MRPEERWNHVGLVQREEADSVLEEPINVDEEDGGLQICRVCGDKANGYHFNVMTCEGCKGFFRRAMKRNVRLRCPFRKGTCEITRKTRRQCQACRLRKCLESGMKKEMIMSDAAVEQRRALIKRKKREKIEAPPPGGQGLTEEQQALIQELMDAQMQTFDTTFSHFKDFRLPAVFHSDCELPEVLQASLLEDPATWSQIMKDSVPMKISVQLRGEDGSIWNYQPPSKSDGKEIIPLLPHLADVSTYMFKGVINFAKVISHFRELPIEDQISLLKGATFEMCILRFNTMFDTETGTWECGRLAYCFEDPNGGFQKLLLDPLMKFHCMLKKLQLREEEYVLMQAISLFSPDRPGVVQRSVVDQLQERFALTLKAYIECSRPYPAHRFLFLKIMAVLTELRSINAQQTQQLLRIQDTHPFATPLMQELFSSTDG
Chain of Cytochrome P450 2D6 (Homo sapiens) (P10635 whole entry, looked up): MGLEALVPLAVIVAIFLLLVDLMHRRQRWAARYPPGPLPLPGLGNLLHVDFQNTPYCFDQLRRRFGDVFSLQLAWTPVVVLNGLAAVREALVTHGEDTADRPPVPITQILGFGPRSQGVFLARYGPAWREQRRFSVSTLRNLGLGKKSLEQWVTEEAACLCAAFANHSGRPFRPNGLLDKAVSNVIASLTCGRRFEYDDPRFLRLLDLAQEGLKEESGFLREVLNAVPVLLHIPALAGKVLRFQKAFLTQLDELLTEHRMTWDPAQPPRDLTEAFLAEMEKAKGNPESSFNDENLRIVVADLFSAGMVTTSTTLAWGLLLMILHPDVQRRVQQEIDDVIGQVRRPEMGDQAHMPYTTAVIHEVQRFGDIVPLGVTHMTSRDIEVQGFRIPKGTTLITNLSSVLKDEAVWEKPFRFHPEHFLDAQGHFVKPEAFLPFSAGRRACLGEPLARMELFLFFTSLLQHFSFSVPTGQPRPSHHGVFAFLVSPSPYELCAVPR
Chain of Cytochrome P450 1A2 (Homo sapiens) (P05177 whole entry, looked up): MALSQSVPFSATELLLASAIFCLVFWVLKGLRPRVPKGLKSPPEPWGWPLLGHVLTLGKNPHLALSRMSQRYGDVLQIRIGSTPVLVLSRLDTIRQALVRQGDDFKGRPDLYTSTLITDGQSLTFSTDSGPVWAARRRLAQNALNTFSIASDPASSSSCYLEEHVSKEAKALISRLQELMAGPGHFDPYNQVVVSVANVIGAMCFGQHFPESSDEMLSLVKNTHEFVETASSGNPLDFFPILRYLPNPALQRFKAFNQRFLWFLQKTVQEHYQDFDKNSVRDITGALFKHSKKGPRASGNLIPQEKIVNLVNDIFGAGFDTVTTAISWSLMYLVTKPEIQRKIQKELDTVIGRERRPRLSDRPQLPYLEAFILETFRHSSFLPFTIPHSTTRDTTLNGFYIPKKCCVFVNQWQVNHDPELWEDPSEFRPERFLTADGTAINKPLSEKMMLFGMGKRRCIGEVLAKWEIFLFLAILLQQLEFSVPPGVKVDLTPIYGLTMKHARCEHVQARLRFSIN
Chain of Cytochrome P450 2C9 (Homo sapiens) (P11712 whole entry, looked up): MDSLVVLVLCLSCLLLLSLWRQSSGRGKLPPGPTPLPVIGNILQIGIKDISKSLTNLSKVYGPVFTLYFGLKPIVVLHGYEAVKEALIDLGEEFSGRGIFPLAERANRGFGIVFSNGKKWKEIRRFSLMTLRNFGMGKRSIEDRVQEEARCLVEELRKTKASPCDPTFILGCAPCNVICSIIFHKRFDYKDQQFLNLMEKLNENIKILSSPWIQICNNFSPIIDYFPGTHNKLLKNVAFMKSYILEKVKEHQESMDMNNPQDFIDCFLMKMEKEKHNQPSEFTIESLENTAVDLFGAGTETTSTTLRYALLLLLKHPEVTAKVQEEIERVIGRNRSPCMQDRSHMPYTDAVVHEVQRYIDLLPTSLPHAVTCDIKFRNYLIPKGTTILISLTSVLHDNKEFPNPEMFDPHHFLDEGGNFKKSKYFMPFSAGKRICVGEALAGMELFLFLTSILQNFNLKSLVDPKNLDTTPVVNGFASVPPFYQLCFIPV
Chain of Voltage-gated inwardly rectifying potassium channel KCNH2 (Homo sapiens) (Q12809 whole entry, looked up): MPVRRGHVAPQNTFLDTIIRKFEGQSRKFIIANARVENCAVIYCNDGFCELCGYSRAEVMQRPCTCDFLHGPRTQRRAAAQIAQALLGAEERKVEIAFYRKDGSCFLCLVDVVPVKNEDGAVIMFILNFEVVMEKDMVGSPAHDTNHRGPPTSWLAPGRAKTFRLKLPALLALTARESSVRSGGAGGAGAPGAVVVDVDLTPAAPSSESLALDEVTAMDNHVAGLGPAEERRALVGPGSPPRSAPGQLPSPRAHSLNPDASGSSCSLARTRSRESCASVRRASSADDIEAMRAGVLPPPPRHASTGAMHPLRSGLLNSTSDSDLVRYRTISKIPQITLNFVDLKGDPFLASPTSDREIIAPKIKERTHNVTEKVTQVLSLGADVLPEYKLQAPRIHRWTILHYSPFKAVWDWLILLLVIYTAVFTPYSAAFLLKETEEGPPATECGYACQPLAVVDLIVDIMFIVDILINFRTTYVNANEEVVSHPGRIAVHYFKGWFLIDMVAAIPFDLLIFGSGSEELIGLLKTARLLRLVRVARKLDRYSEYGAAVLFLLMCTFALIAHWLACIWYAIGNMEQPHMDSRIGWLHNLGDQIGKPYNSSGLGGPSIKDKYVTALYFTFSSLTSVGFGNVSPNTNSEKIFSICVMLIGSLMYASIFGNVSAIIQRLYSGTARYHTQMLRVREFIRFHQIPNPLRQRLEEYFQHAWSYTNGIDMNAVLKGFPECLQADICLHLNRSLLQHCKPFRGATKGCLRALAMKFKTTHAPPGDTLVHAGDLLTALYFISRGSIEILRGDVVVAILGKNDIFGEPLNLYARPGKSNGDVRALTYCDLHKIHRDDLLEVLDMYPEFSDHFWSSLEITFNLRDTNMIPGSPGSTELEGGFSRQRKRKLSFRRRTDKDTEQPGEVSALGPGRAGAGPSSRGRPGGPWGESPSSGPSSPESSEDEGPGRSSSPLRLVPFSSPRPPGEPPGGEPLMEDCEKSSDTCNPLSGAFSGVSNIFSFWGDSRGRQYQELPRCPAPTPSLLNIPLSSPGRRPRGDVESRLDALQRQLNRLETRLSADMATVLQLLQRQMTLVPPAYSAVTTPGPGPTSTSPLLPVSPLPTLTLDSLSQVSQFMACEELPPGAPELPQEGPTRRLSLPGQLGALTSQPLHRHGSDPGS
Chain of Nuclear receptor subfamily 1 group I member 2 (Homo sapiens) (O75469 whole entry, looked up): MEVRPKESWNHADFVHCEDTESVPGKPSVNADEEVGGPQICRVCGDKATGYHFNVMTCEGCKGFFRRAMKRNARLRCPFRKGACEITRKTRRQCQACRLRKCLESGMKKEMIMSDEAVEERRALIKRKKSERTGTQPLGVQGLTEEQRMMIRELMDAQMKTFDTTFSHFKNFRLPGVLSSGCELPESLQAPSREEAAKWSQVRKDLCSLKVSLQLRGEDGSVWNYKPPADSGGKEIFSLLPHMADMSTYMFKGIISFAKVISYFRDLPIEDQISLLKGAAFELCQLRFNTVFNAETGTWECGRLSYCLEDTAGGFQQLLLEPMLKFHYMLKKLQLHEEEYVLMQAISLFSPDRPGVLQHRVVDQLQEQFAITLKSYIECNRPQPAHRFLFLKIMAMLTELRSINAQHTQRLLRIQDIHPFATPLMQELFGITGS
Chain of Cytochrome P450 3A4 (Homo sapiens) (P08684 whole entry, looked up): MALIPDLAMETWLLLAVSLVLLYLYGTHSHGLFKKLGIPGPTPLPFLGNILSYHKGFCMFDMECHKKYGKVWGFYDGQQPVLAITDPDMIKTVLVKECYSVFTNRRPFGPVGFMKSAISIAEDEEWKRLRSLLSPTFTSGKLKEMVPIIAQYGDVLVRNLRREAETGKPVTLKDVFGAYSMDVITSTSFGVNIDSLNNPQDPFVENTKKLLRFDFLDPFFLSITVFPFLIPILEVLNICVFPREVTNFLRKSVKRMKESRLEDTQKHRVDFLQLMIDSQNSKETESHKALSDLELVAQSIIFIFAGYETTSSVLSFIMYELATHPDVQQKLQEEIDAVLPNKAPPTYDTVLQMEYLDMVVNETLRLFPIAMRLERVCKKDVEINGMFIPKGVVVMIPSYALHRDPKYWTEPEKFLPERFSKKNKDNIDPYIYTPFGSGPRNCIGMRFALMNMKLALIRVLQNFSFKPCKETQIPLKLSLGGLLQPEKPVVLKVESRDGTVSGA
Chain of Cytochrome P450 2C19 (Homo sapiens) (P33261 whole entry, looked up): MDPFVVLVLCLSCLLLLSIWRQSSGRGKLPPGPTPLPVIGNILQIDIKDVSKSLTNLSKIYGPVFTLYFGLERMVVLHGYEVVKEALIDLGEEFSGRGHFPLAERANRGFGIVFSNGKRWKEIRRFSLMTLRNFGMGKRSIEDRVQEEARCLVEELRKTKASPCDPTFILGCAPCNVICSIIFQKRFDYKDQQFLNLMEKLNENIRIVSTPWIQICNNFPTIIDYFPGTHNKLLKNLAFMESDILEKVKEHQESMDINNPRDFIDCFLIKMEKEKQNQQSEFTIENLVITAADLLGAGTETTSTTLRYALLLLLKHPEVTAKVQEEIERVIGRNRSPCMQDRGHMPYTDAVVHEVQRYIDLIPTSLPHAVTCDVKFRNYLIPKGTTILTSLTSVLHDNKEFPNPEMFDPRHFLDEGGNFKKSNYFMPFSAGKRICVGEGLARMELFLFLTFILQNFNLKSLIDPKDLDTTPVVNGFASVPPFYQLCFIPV

Row | SMILES | Potency [1] | Potency [2] | outcome [3] | Potency [4] | Potency [5] | Potency [6] | Potency [7] | Potency [8] | Potency [9] | Potency [10] | max activation [11] | Potency [12] | Potency [13] | Potency [14]
1 | COC(=O)c1cc(C(=O)OC)cc(S(=O)(=O)O)c1 | inactive | inactive | inactive | inactive | inactive | inactive | inactive | inactive | inactive | inactive |  |  |  | 
2 | O=C1CC2CC1C1CCCC21 (centres undefined) | inactive | inactive | inactive | inactive |  | inactive | inactive | inactive | inactive | inactive |  |  |  | 
3 | O=C(CCCN1CCN(c2ccccn2)CC1)c1ccc(F)cc1 |  | inactive | inactive | inactive | 6.68 µM (active) | 11 µM (active) | 34.7 µM (active) | 7.76 µM (active) | 6.74 µM (active) | inactive | 0.0374% (inactive) | 12.6 µM (active) | 10 µM (active) | inactive
4 | Brc1c(NC2=NCCN2)ccc2nccnc12 | inactive | inactive | inactive | inactive |  |  |  |  | inactive |  |  |  |  | 
5 | CC(C)(c1ccc(O)cc1)c1ccc(O)cc1 |  | 69.8 µM (active) | inactive | inactive | 24.1 µM (active) and 9.86 µM (active) | inactive and 64.4 µM (active) | inactive | 35.2 µM (active) and 28.8 µM (active) | inactive |  |  |  |  | inactive and 57.4 µM (active)
6 | NS(=O)(=O)c1cc(C(=O)NN2C[C@H]3[C@H]4CCC(C4)[C@H]3C2)ccc1Cl |  |  | inactive | inactive | inactive |  | inactive | inactive | inactive |  |  |  |  | inactive
7 | Cc1ccc(Cl)cc1Cl | inactive | inactive | inactive | inactive | inactive | inactive | inactive | inactive | inactive | inactive |  |  |  | 
8 | C=C1CC[C@H]2C[C@@H]1C2(C)C | inactive | inactive | inactive | inactive | inactive | inactive | inactive |  | inactive | inactive |  |  |  | inactive
9 | CCO[Si](CCC1CCC2OC2C1)(OCC)OCC (centres undefined) | inactive |  |  | inactive | inactive |  | inactive | inactive | inactive | inactive |  |  |  | 
10 | OC[C@]1(O)OC[C@@H](O)[C@H](O)[C@@H]1O | inactive | inactive |  | inactive | inactive |  | inactive | inactive | inactive | inactive |  |  |  | inactive
11 | CC1=CC(C)C(C=O)CC1 (centres undefined) |  | inactive | inactive | inactive | inactive |  | inactive | inactive | inactive | inactive |  |  |  | inactive
12 | NC(CSCC(=O)O)C(=O)O (centres undefined) |  |  |  |  | inactive | inactive | inactive | inactive | inactive | inactive | -3.73% (inactive) | inactive | inactive | 
13 | Nc1cc(=O)[nH]c(N)n1 | inactive | inactive | inactive |  | inactive | inactive | inactive | inactive | inactive | inactive |  |  |  | inactive
14 | O=c1[nH]c(=O)n([C@H]2C[C@H](O)[C@@H](CO)O2)cc1I | inactive |  | inactive | inactive |  | inactive | inactive | inactive | inactive | inactive | 6.42% (inactive) |  |  | inactive
15 | CC(C)(O)C(=O)c1ccccc1 |  | inactive | inactive | inactive | inactive | inactive | 39.9 µM (active) | inactive | inactive | inactive |  |  |  | 
16 | CCCN(CCC)CCc1cccc2c1CC(=O)N2 | inactive | inactive | inactive | inactive | inactive |  | inactive | inactive |  | inactive |  |  |  | inactive
17 | C/C=C(\C)C#N | inactive | inactive |  | inactive | inactive | inactive | 78.4 µM (active) |  | inactive | inactive |  |  |  | 
18 | Nc1c2c(nc3ccccc13)CCCC2O (centres undefined) | inactive | inactive | inactive | inactive | inactive |  | inactive | inactive | inactive | inactive |  |  |  | 15.5 µM (active)
19 | CC(C)(O)C#CC(C)(C)O | inactive | inactive | inactive | inactive | inactive |  | inactive | inactive | inactive | inactive |  |  |  | inactive
20 | CCN1CCC[C@H]1CNC(=O)c1cc(S(N)(=O)=O)ccc1OC | inactive | inactive | inactive |  |  | 15.5 µM (active) | inactive | inactive | inactive | inactive | -2.59% (inactive) |  |  | inactive
21 | CC(=O)CC(C)(C)C1CCCCC1 | inactive | inactive | inactive | inactive | inactive | inactive | inactive | inactive | inactive | inactive |  |  |  | 
22 | COCCc1ccc(OCC(O)CNC(C)C)cc1 (centres undefined) | inactive | inactive | inactive | inactive |  |  |  |  | inactive |  | -0.133% (inactive) |  |  | 
23 | CC(=O)OC/C=C(\C)CC/C=C(\C)CCC=C(C)C | inactive | inactive | inactive | inactive | 61.1 µM (active) and inactive |  | 20 µM (active) and 71 µM (active) | 35.6 µM (active) | inactive | 10 µM (active) |  |  |  | inactive
